BaF3 parental – parental Ba/F3 cell viability inhibition, counter-screen for JAK2V617F inhibitor project, murine pro-B, CellTiter-Glo luminescence; CellTiter-Glo ATP luminescence; inhibition, % at 5.6 µM; 220,000 tested, 1.1% active;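 active = inhibition above a per-campaign cutoff, the mean inhibition of all tested compounds plus 3 SD, cut at about 27% in these data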;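 note: 0% = DMSO wells and 100% = JAK Inhibitor I control wells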
Ba/F3 V617F tox – reduced viability of JAK2V617F-dependent Ba/F3 cells, primary screen, JAK2V617F inhibitor project, cell-based, Ba/F3 EpoR-JAK2V617F, luminescence | ATP luminescence | inhibition, % at 5.6 µM | 220,000 tested, 1.1% active;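 active = inhibition above the campaign mean plus 3 SD over all tested compounds, cut at about 24% in these data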;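 note: cytokine-independent growth of Ba/F3 cells driven by EpoR plus mutant JAK2; 0% = DMSO-treated cells and 100% = JAK inhibitor I control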
aSyn 5UTR inh – MLPCN primary screen, SNCA 5' untranslated region; alpha-synuclein 5'UTR reporter, inhibitor activity; inhibition, % (tested at 7.5 µM); 300,000 tested, 0.82% active; in the data active = inhibition above about 60%;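 note: H4 neuroglioblastoma cells stably carrying SNCA 5'UTR luciferase fusion; 0% = DMSO wells and 100% = positive control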
IEC-6 cytotox – cytotoxicity in IEC-6 intestinal epithelial cells, primary screen, cytotoxicity control for KLF5 inhibitor project, cell-based, luminescence; IEC-6 cytotoxicity, luminescence viability; inhibition, % at 5 µM; 290,000 tested, 0.78% active; in the data active = inhibition above about 22%;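 note: 0% = plate median of test compound wells and 100% = cytotoxic reference compound wells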
KLF5 inhibitor – KLF5 expression inhibitors, primary screen, DLD-1 cells, luminescence; AID 1700, 2009; DLD-1 KLF5 promoter-luciferase reporter; 290,000 tested, 0.23% active; inhibition, % at 5 µM;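 active = inhibition above a per-plate limit of that plate's mean compound inhibition plus 3 SD, cut at about 60% in these data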;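 note: 0% = DMSO wells and 100% = LY294002 at 200 µM; higher means less KLF5 promoter-driven luciferase light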
APP 5UTR inh – inhibitors of APP translation via 5'UTR reporter, primary screen, APP 5'UTR luciferase, SH-SY5Y cells. SH-SY5Y APP 5'UTR-luciferase reporter, luminescence. inhibition, % at 2 µM. 190,000 tested, 0.82% active. AID 1285, 2008;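 active = inhibition above a set limit, derived from the sample mean plus 3 SD, cut at about 45% in these data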
* marks the source's active call; other numbers are inactive results; . = not tested or not shown. An excerpt weighted towards active compounds, which were near 2.2% of everything screened.

SMILES	BaF3 parental	Ba/F3 V617F tox	aSyn 5UTR inh	IEC-6 cytotox	KLF5 inhibitor	APP 5UTR inh
Cc1ccc(C(c2cc(Cl)c3cccnc3c2O)N2CCN(C)CC2)cc1 (configuration not stated)	.	.	66*	1	27	.
CCOC(=O)c1noc(C)c1C(=O)Nc1nccs1	9	5	6	2	-26	-7
Nc1c(Cl)ncnc1N/N=C/c1ccccn1	6	5	.	9	-29	92*
Cc1cccc(NC(=O)C2CCN(S(=O)(=O)c3c(C)noc3C)CC2)c1	.	.	3	-8	-43	.
COn1c(C)c(C(C)=O)c2c3nonc3ccc21	96*	2	12	2	-34	-4
COc1ccc(Nc2oc(COc3ccc(Cl)cc3)nc2C#N)cc1	2	3	91*	-2	2	-4
CC(=O)Nc1ccc(NC(=O)COC(=O)Cc2c[nH]c3ccccc23)cc1	5	2	-38	6	-35	8
COc1ccc(C(=O)N[C@H](C(=O)OCc2cc(=O)oc3cc(C)ccc23)C(C)C)cc1	1	-4	20	3	-19	8
COc1cccc(/C=N/Nc2nc(Nc3ccc([N+](=O)[O-])cc3)nc(N3CCCC3)n2)c1O	3	-1	65*	1	-6	43
CN(CC(=O)N1CCCc2c1c(=O)oc1ccc(O)cc21)Cc1ccccc1	4	-1	4	-1	-1	6
Cc1cccc(C)c1NC(=O)CSc1nnc(Cn2nnc(-c3ccccc3)n2)n1-c1ccccc1	6	1	4	-3	-5	1
CCN(CC)c1ccc(N=Cc2ccc(N(CC)CC)cc2O)cc1	7	1	-20	-3	-32	10
Cc1n[nH]c(=O)nc1NC1CCCCC1	2	-1	11	0	1	60*
CCCCOc1ccc(C(=O)C(CN2CCOCC2)c2ccccc2)cc1 (configuration not stated)	4	12	-134	1	-11	5
CC(C)(C)OC(=O)NCCCC[C@H](NC(=O)c1nc[nH]c1C(=O)N1CCN(C(=O)OC(C)(C)C)CC1)C(=O)OC(C)(C)C	-6	4	2	9	-6	-17
O=C(N/N=C\c1cccc(Cl)c1)c1n[nH]c2c1CCCC2	7	1	-152	4	-90	-156
NC1=NC2(CCCC2)N=C(Nc2ccccc2)N1	2	-5	-11	1	-41	.
O=c1oc2ccccc2cc1-c1nc(-c2ccccc2)no1	2	-2	-131	4	-50	-76
FC(F)(F)c1cc(Oc2ccccc2Cl)nc(-c2ccccn2)n1	1	-4	64*	16	2	-5
Cc1ccccc1-c1nc(SCc2cccnc2)c2c(=O)n(C)c(=O)n(C)c2n1	-1	-3	24	5	-43	6
COc1ccc(C2=NOC(C(=O)NCc3ccccc3)C2)cc1 (configuration not stated)	3	3	-16	27*	35	30
O=C(Nc1ccc(OCC(F)(F)C(F)F)c(C(F)(F)F)c1)c1ccccc1	1	-2	-101	10	-48	-3
Cc1ccc(O)c(C(=O)c2cnc3c(c2)CN(C)C(=O)N3)c1	2	-4	-34	3	23	-4
O=C(c1ccccc1)N1CCSc2sccc2C1=O	-1	2	97*	2	10	28
C=CC[N+](C)(C)C/C(Cl)=C(\Cl)c1ccccc1	27*	26*	1	4	-19	19
SMILES	BaF3 parental	Ba/F3 V617F tox	aSyn 5UTR inh	IEC-6 cytotox	KLF5 inhibitor	APP 5UTR inh
Cc1c(CCC(=O)N[C@@H](C)C(=O)O)c(=O)oc2cc3oc4c(c3cc12)CCCC4	.	.	71*	6	-20	.
S=c1[nH]nc(-c2cccc3ccccc23)n1-c1cccnc1	50*	52*	-13	-3	-18	.
CC(C)Oc1cccc(-c2cc(C(=O)N3CCN(c4ncccn4)CC3)c3ccccc3n2)c1	1	-4	-64	-6	-70	-36
O=c1[nH]c(-c2cccnc2)nc2sc(-c3ccccc3)cc12	6	-2	-119	4	-6	75*
OCCN1CCN(CC(O)COc2ccc(C34CC5CC(CC(C5)C3)C4)cc2)CC1 (configuration not stated)	9	9	85*	15	17	4
CC1CCCN(c2ncnc3c2cnn3-c2ccc(Cl)cc2)C1 (configuration not stated)	.	.	98*	.	.	.
Cc1ccc2nc(-c3ccccc3)cc(C(=O)N3CCc4ccccc4C3)c2c1	0	-3	-51	2	-15	47*
CCN1C(=C(C#N)C#N)C=Cc2cc(C)ccc21	3	0	-17	12	6	-11
CN(C)c1nc(N(C)C)nc(N(C#N)CCOc2ccccc2)n1	7	3	-7	4	-23	-18
COc1ccc(C(=O)C(CN2CCCC2)c2ccccc2)cc1 (configuration not stated)	29*	80*	-112	7	-15	86*
CCOc1cc(/C=C(/C#N)C(=O)Nc2ccc(O)cc2)cc(Br)c1O	0	3	84*	2	-10	-4
COc1ccccc1NC(=O)CSc1nnc(C2CCCCC2)n1C	3	2	-6	10	11	-1
CCC1CCCCN1C(=O)c1c(-c2ccccc2)noc1C (configuration not stated)	0	-2	12	-2	-6	-12
O=C(NNc1c2ccccc2nc2ccccc12)c1ccc(O)cc1O	77*	72*	-79	5	-24	-12
Cc1ccc(C(C)C)c(OCC(=O)Nn2c(C)nc3ccccc3c2=O)c1	3	-2	-12	3	-43	-7
CCCCN(C)S(=O)(=O)c1ccc(C(=O)Nc2nnc(C3=COCCO3)o2)cc1	-2	-1	3	-4	8	5
C/C(=C1/SC(N2CCCC2)=NC1=O)c1ccc(Br)cc1	28*	34*	2	8	0	-25
O=C(CCCNC(=O)c1ccc(Cl)cc1)Nc1ccccc1F	.	.	0	-6	-3	.
Nc1nc2c(ncn2[C@H]2C[C@H](O)[C@@H](CO)O2)c(=O)[nH]1	.	.	7	.	.	.
CC1CCN(c2ccc(-c3ccc(NC(=O)C(F)(F)F)cc3)nn2)CC1	.	.	71*	11	40	.
CSCC[C@H](NC(=O)OC(C)(C)C)C(=O)N1CCC(C(=O)N[C@@H](Cc2c[nH]c3ccccc23)C(=O)O)CC1	.	.	13	0	-61	.
Cc1ccn2c(Nc3ccc4c(c3)OCO4)c(-c3ccccn3)nc2c1	4	-3	-50	-6	-49	52*
C=CCN1CN(Cc2ccco2)CNC1=S	3	-3	9	-3	-8	62*
Nc1nc(Cl)nc2c1ncn2C1CC(O)C(CO)O1 (configuration not stated)	.	.	87*	.	.	.
Cc1cc(NC(=O)CSc2nnc(-c3ccccc3)c(-c3ccccc3)n2)no1	3	-2	39	-4	-3	63*

Assay outcomes from PubChem BioAssay.
